Source: PubChem BioAssay AID1421 (Emory University Molecular Libraries Screening Center, 2008)
Out of some 1,300 compounds screened, about 140 (11%) were called active. How the calls were made is not given here. Only a sample is shown. Results with a measured potency or affinity are listed apart.

target: Prostaglandin E2 receptor EP2 subtype (Homo sapiens) (UniProt P43116); assay: compounds shifting PGE2 potency at EP2 – cell-based, human EP2, PGE2 EC50 shift, dose response (AID 1421); settings: EP2-expressing cells, PGE2 EC50 shift by compound; at 20 µM
Sequence (P43116 whole entry, looked up): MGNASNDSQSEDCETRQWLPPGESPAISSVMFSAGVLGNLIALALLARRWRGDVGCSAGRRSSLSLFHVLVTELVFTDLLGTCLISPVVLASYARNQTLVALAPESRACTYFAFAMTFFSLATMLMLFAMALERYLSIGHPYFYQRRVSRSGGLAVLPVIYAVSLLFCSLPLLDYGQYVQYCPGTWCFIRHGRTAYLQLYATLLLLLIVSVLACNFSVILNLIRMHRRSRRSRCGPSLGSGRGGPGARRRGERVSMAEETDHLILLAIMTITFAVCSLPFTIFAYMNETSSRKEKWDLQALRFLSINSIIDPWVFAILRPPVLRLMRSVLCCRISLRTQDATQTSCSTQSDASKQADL

PGE2 EC50 with compound, inactive:
c1ccc(C2Nc3ccccc3Oc3ccccc32)cc1 (stereo unspecified) 0.21 nM
O=C(NCCC1=CCCCC1)c1cccc2c1C(=O)N(C1CCCCC1)C2 1.89 nM
Cc1ccc(S(=O)(=O)N2c3ccccc3OCC2C(C)(C)C)cc1 (stereo unspecified) 0.14 nM
Cc1ccc2c(c1)N(S(=O)(=O)c1ccc(F)cc1)C(C(C)(C)C)CO2 (stereo unspecified) 0.45 nM
CCC(=O)N(CC)c1nc(-c2cc(OC)ccc2OC)cs1 0.24 nM
CCCOP(=O)(OCCC)c1nc(-c2ccccc2)oc1NCc1ccccc1 0.15 nM
CCOc1ccc(OCC)c(NC(=O)CN2CCN(c3cccc(C)c3)CC2)c1 0.86 nM
O=C(O)c1cc(C(=O)O)cc(N2C(=O)c3ccccc3C2=O)c1 0.39 nM
O=C1CCCc2ccccc2N1Cc1c(Cl)cccc1Cl 0.64 nM
O=c1c2ccccc2c(-c2ccccc2)nn1Cc1c(Cl)cccc1Cl 0.41 nM
CN(Cc1cccs1)c1nc(-c2cccnc2)nc2ccccc12 0.64 nM
CC(C)CCn1c(O)c(N=NC(=O)c2ccco2)c2ccccc21 0.33 nM
CC(C)CCn1c(Oc2ccc(Cl)cc2)nc2c1c(=O)n(C)c(=O)n2C 0.31 nM
CCCCn1c(C)cc(C)c(S(=O)(=O)c2ccccc2C)c1=O 0.31 nM
O=c1c2ccccc2c2ccccc2c(=O)n1Cc1ccco1 0.45 nM
CCCN(CCC)C(C)C(=O)NCC1(c2ccccc2)CCCC1 (stereo unspecified) 0.23 nM
CCSc1nc2ccccc2n1Cc1ccccc1F 0.31 nM
CC1CCN(C(C)C(=O)Nc2ccccc2-c2ccccc2)CC1 (stereo unspecified) 0.26 nM
Cc1ccc(S(=O)(=O)NCC(=O)OCN2C(=O)c3ccccc3C2=O)cc1 2.7 nM
Cc1ccc(S(=O)(=O)c2ccc(Oc3cccc(C)c3)cc2)cc1 0.66 nM
COc1ccc(OCC(=O)NC(=S)Nc2ccc3c4c(cccc24)CC3)cc1 11.2 nM
Cc1cnn(-c2nc(-c3ccccc3)cc(-c3ccccc3)n2)c1 0.56 nM
COc1ccc(C2=Nn3c(nnc3-c3ccccc3)SC2)cc1OC 0.88 nM
COc1ccc(-c2cc(C(F)(F)F)nc(NC3CCCC3)n2)cc1OC 0.54 nM
CN(C)c1nc(N2CCOCC2)nc(N(c2ccccc2)c2ccccc2)n1 0.59 nM
COc1ccc(-c2cc(C(F)(F)F)n3nc(C(=O)N(C)Cc4ccccc4)cc3n2)cc1OC 0.42 nM
c1ccc(Nc2nc(N3CCNCC3)nc(N3CCOCC3)n2)cc1 0.98 nM
CC(=O)c1sc2nc(-c3ccc(C)cc3)c3c(c2c1N)CCCC3 0.52 nM
O=C(/C(=C/O)N=Nc1ccccc1)c1cccs1 2.24 nM
COCCOC(=O)c1c(C)oc2ccc(OCc3ccccc3)cc12 0.53 nM
c1ccc(Oc2nc3ccccc3n3cccc23)cc1 0.38 nM
Cc1cc(C)c2c(n1)sc1c(=O)n(Cc3ccccc3Cl)nnc12 0.29 nM
O=C1c2ccccc2OC2(C=Cc3ccccc3O2)N1Cc1ccccc1 (stereo unspecified) 0.27 nM
Clc1ccc(-c2nn3c(-c4ccccc4)nnc3s2)cc1 1.36 nM
CCCCOC(=O)Sc1nc2ccccc2o1 2.08 nM
COc1ccc(C(=O)NCCCN2CCOCC2)cc1OC 0.55 nM
COc1ccc(-c2cc(C(F)(F)F)nc(NCc3ccco3)n2)cc1OC 0.48 nM
CC(=O)Oc1c2c(c3c(c1CC=C(C)C)O[C@]14C(=C[C@@H]5CC1C(C)(C)OC4(C/C=C(\C)C(=O)O)C5=O)C3=O)OC(C)(CCC=C(C)C)C=C2 (stereo partly specified) 7.31 nM
O=c1cc(N2CCCCC2)c(-c2ccccc2)nn1Cc1c(Cl)cccc1Cl 1.07 nM
O=c1cc2c(nn1Cc1c(Cl)cccc1Cl)-c1ccccc1CC2 0.74 nM
Cc1ccc(Oc2nc(-c3ccccc3)ncc2S(C)(=O)=O)cc1 0.58 nM
O=C(O)c1ccc(CNCc2cccc(Cl)c2Cl)cc1 1.05 nM
CCOC(=O)C1=CN(CC2CCCO2)C=C(C(=O)OCC)C1c1ccccc1C(F)(F)F (stereo unspecified) 0.31 nM
C=CCC1(C)C(=O)N(c2ccccc2)c2ccccc21 (stereo unspecified) 0.38 nM
Brc1cccc(-c2nnc(SCc3ccon3)n2-c2ccccc2)c1 0.48 nM
COc1ccc(Oc2cc(C(F)(F)F)nc(N(C)C)n2)cc1 0.6 nM
Cc1cc(C)n(-c2nc(C)nc3c2cnn3-c2ccccc2)n1 0.41 nM
COC(=O)c1ccc(-c2ccco2)n1Cc1cccc(C)c1 0.17 nM
Cc1nn(Cc2c(Cl)cccc2Cl)c(C)c1C(=O)NCc1ccc(C)n1C 0.76 nM
O=C(CSc1nc2cc(Cl)ccc2s1)N1CCCc2ccccc21 0.24 nM
C/C(=N\N=C(c1ccccc1)c1ccccc1)c1ccco1 0.47 nM
CCOc1ccccc1NC(=O)c1c(Br)cnn1C 0.79 nM
CCOC(=O)c1ccccc1NC1c2ccccc2C(=O)N1c1cc(C)ccn1 (stereo unspecified) 0.34 nM
CCOc1ccccc1Cn1c(=O)oc2ccc(C)cc21 0.36 nM
O=C(CSc1ncnc2c1oc1ccccc12)Nc1cccc(F)c1 2.94 nM
COc1cccc(/C=N/c2oc(-c3ccccc3)cc2C#N)c1O 8.67 nM
COc1ccc(Nc2nc(-c3cc4cccc(OC)c4oc3=O)cs2)cc1 0.92 nM
O=C(CSc1nnc(COc2ccccc2)n1-c1ccccc1)c1ccccc1 0.74 nM
Cc1cc(C)cc(OC2CCCCC2NS(=O)(=O)c2ccccc2)c1 (stereo unspecified) 0.48 nM
COc1ccccc1C(=O)NC(=S)Nc1cc(C(=O)O)ccc1C 0.34 nM
C=CCOc1ccccc1CNc1ccccc1C 0.32 nM
Cc1cc(SCC(=O)NCCC2=CCCCC2)nc2ccccc12 0.21 nM
CCCc1cc(=O)n2[nH]c(NCc3cccs3)nc2n1 0.94 nM
N#CN=C1SCCS1 0.67 nM
CSc1ncnc2sc(C)c(C)c12 0.56 nM
C=CCSc1ncnc2sc(C)c(C)c12 0.85 nM
CC(C)c1ccc2c(c1)CCC1C(C)(C(N)=O)CCCC21C (stereo unspecified) 0.38 nM
Cn1c(/C=C/N(Cc2ccccc2)c2ccccc2)c([N+](=O)[O-])c(=O)n(C)c1=O 0.45 nM
CCN(CC)CCN1C(=O)c2cccc3cc(N)cc(c23)C1=O 0.76 nM
Brc1ccccc1Cn1c(-c2cscn2)nc2ccccc21 0.39 nM
c1ccc(-c2n[nH]nc2-c2ccccc2)cc1 0.21 nM
FC(F)(F)c1nnc(-c2ccccc2)nc1Sc1ccccc1 0.72 nM
CCN1C(=O)/C(=C2/C=CC=CN2C)SC1=S 0.94 nM
Nc1ccccc1CCCC(=O)O 0.94 nM
COc1cc2ccccc2cc1C(=O)NC(=S)Nc1cccc(C(=O)O)c1 6.94 nM
O=C(Nc1ccccc1Oc1ccccc1)c1ccccc1F 0.17 nM
CC1CCCCN1C(=O)/C(=C\c1ccccc1)c1ccccc1 (stereo unspecified) 0.44 nM
Cc1sc(NC(=O)CN2CCOCC2)c(C(=O)c2ccccc2)c1C 0.63 nM
CCc1ccccc1NC(=S)N(Cc1ccco1)C(C)c1cccs1 (stereo unspecified) 0.38 nM
CCOC(=O)C1=C(N)OC(C)=C(C#N)C1c1ccco1 (stereo unspecified) 0.56 nM
S=c1[nH]nc(C2CCCCC2)n1Cc1ccccc1 0.39 nM
C=CCc1cc(C=O)cc(OC)c1OCc1ccc(Cl)cc1 0.92 nM
CNC(=O)NC(=O)CSc1nc(-c2cccs2)c(C#N)c(=O)[nH]1 15.8 nM
CC(Cc1ccccc1)NC(=O)C1(c2ccccc2)CCOCC1 (stereo unspecified) 1.12 nM
CCOC(=O)c1cnc2c(c(C)nn2C)c1Oc1ccc(Cl)cc1 0.52 nM
C=CCn1c(=O)c(C(=O)NCCc2ccccc2)c(O)c2ccccc21 0.5 nM
CC(C)Cc1nc(SCc2cccnc2)c2c(=O)n(C)c(=O)n(C)c2n1 0.37 nM
Cc1ccc2nc(SCC(=O)NCc3ccco3)c(C)cc2c1 0.5 nM
COc1cc(OC)c2c(OC)c(-c3ccc4c(c3)OCO4)c(=O)oc2c1 0.39 nM
CCC1C/C(=C/c2ccco2)C(=O)/C(=C/c2ccco2)C1 (stereo unspecified) 0.69 nM
Cc1cc(C)c(S(=O)(=O)c2ccccc2)c(OC(=O)c2c(Cl)cc(Cl)cc2Cl)n1 0.38 nM
c1ccc(CCc2cccnc2)nc1 0.8 nM
Cc1noc(C)c1CSc1ncnc2sc3c(c12)CCC(C)C3 (stereo unspecified) 0.4 nM
Cc1noc(C)c1CSc1ncnc2sc3c(c12)CCCCC3 0.42 nM
CC(=O)O[C@H]1C[C@@H](OC(C)=O)C(C)(C)C2C[C@@H](OC(C)=O)[C@]3(C)C([C@H](OC(C)=O)C[C@@]4(C)[C@H](c5ccoc5)OC(=O)[C@H]5O[C@]543)[C@]21C (stereo partly specified) 0.32 nM
Cc1ccc(C)n1-n1cnc2scc(-c3cccs3)c2c1=O 0.29 nM
